Screening results: PubChem, several laboratories
NR2F2 inh – NR2F2 transcriptional activity inhibitors, primary screen, cell-based, luciferase reporter, HEK293T, luminescence. COUP transcription factor 2 (Homo sapiens), P24468. AID 686940, 2013. 370,000 tested, 0.7% active. inhibition, % at 8.6 µM. HEK293T NGFI-A luciferase reporter;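 active means inhibition above a per-plate cutoff, mean inhibition of test wells between control levels plus 3 SD, cut at about 38% in these data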;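 further: cells cotransfected with COUP-TFII expression vector driving the NGFI-A reporter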
Target sequence (P24468 whole entry, looked up): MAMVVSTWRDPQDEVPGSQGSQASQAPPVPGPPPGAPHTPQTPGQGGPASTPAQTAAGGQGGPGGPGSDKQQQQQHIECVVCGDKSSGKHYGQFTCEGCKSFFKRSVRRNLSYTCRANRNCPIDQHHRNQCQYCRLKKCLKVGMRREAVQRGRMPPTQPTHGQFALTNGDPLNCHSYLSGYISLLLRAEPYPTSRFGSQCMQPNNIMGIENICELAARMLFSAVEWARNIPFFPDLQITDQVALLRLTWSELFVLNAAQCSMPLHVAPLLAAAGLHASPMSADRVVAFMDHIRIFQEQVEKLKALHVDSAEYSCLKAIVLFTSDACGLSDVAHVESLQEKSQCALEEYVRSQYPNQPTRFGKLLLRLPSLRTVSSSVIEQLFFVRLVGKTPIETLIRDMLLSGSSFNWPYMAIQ
H9c2 protect – cardioprotection against H2O2-induced cell death, primary screen, uHTS, H9c2 cells, ATPLite luminescence; H9c2 cardiomyocytes, H2O2 injury protection, 2 h; protection from H2O2 cell death, % at 20 µM; 360,000 tested, 0.63% active;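 active means compounds giving at least 50% protection of heart cells from peroxide-induced death in the single-dose screen, raw or plate-pattern-corrected value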
SMARCA2 act – SMARCA2 (BRM) function activators, primary screen, cell-based, luminescence, high throughput | MG213 cells, MMTV-luciferase reporter, dexamethasone, overnight | activation, % at 9.1 µM | 370,000 tested, 1% active; in the data active means activation above about 7.8%
Gli-Sufu antag – Gli-Sufu pathway antagonists, primary screen, luciferase luminescence, Sufu-KO-LIGHT cells, uHTS. Sufu-KO-LIGHT fibroblasts, Gli luciferase reporter luminescence. inhibition, % at 5 µM. 340,000 tested, 0.74% active;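 active means inhibition above about 55%, limit read from the data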
GalR3 antag – GalR3 antagonists in HEK293 cells, primary screen, cell-based, fluorescence readout; Galanin receptor type 3 (Homo sapiens), O60755; HEK293 GalR3-CNG cAMP membrane potential fluorescence; galR3 body fused to GalR1 C-terminus; inhibition, % at 3 µM; 360,000 tested, 0.44% active;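 active means inhibition above the screen-wide average plus 3 SD, cut at about 13% in these data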;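 further: forskolin and galanin both at EC90 stimulate the cells; cAMP rise reported by CNG channel membrane potential dye signal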
GAA850 FXN act – FXN promoter activators, primary screen, cell-based, luciferase luminescence, HEK293 lucGAA850; HEK293 lucGAA850 FXN promoter luciferase reporter, 24 h; percent of 10 µM SAHA response; activation, % at 6 µM; 360,000 tested, 0.56% active;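 active means activation above the average of all compounds screened plus 3 SD, cutoff fixed separately per campaign, cut at about 7.5% in these data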
Large screens that a line does not name were inactive. Only some compounds are listed: those with a hit (about 3.4% of all), similar ones and a draw of the others.

O=C(CNC(=O)C1COc2ccccc2O1)N/N=C\c1cccc(O)c1 (stereo not drawn)	none
O=C(COc1ccc2c(-c3ccccc3)cc(=O)oc2c1)Nc1cccnc1	none
CC(C)c1ccc(N(CC(=O)NCCc2ccccc2)C(=O)c2csnn2)cc1	SMARCA2 act 7.8
COC(=O)c1ccc(COC(=O)CNC(=O)c2ccco2)cc1	none
CCN1C(=NCC2CC2)N[C@@H](c2cccc(C(F)(F)F)c2)C(C(=O)OC)=C1C	Gli-Sufu antag 96 (no result: NR2F2 inh, SMARCA2 act, GalR3 antag)
Cc1ccc(C(=O)Cn2nnc(-c3ccccc3)n2)cc1	none
CCOC(=O)Cn1c2[n+](c3ccccc31)CC(O)CS2 (stereo not drawn)	none
COC(=O)c1sccc1-c1ccc(C(=O)Nc2cccc(Cl)c2)o1	GAA850 FXN act 8.3
O=C(c1ccc(Oc2ccc([N+](=O)[O-])cc2Cl)cc1)N1CCCC1	none
COC(=O)c1cc(C(C)c2ccccc2O)n2ccccc12 (stereo not drawn)	none (no result: H9c2 protect, Gli-Sufu antag, GalR3 antag, GAA850 FXN act)
COc1cc(/C=N/NC(=O)c2ccncc2)ccc1OC(=O)c1ccccc1Cl	H9c2 protect 74.0
Cc1ccc(C(=O)NNC(=S)NC(=O)c2ccc(Cl)cc2Cl)cc1	H9c2 protect 54.5
COc1ccc(N2CCN(CCNS(=O)(=O)c3cccs3)CC2)cc1	none (no result: H9c2 protect, Gli-Sufu antag, GalR3 antag, GAA850 FXN act)
CCOC(=O)c1nn(-c2ccc(F)cc2)c2nc(Nc3ccccc3)cc(=O)n12	none
Cc1ccc(-n2c(C)cc(C(=O)CSc3n[nH]c(N)n3)c2C)cc1	none
CCOC(=O)c1cccc(NC(=O)CSc2nc3ccccc3c(=O)n2CC)c1	none
Oc1ccc(N=Nc2cccc(Cl)c2)cc1C=Nc1ccc(N2CCOCC2)cc1	H9c2 protect 66
COc1cc(OC)c(C(=O)OCC(=O)NCC2CCCCC2)cc1OC	none
Cc1cc(C(=O)N/N=C/c2c(CO)cnc(C)c2O)c2ccccc2n1	H9c2 protect 55
Cc1cccc(C)c1-n1nnnc1C1(C)CN(S(C)(=O)=O)CC(=O)N1Cc1ccc(F)cc1 (stereo not drawn)	none (no result: H9c2 protect, Gli-Sufu antag, GalR3 antag, GAA850 FXN act)
Cc1ccccc1CS(=O)(=O)Cc1ccc(C(=O)Nc2ccc(F)cc2F)o1	none (no result: H9c2 protect, Gli-Sufu antag, GalR3 antag, GAA850 FXN act)
CCN1C(=O)[C@H]2[C@H]3CN=C(SCC4CC4)N3[C@@](Cc3ccccc3)(C(=O)OC)[C@H]2C1=O	none
O=C(CNC(=O)C1COc2ccccc2O1)N/N=C/c1ccc(O)cc1O (stereo not drawn)	H9c2 protect 63
COc1cc(C(=O)Nc2ccc(NC(=O)c3cccc(Cl)c3)nc2)cc(OC)c1OC	H9c2 protect 68
COc1ccc(CNC(=O)c2c(C)oc3c2C(=O)c2ccccc2C3=O)cc1	Gli-Sufu antag 64
Cc1ncc([N+](=O)[O-])n1CC(=O)Nc1ccc(F)c(Cl)c1	none
CN(C)c1cc[n+](CC(=O)c2ccc(Br)cc2)cc1	none
Cc1ccc(-c2nn(-c3ccccc3)c3[nH]c(=O)c(CNCc4ccccc4)cc23)cc1	H9c2 protect 52
Cn1c(=O)n(CCc2ccccc2)c(=O)c2c1nc1n2CCCN1CCc1ccccc1	H9c2 protect 106.2
O=C(C[n+]1ccc(C(=O)NCc2ccccc2)cc1)c1ccc2c(c1)OCCO2	none
COc1ccccc1N1CCN(C(=O)c2ccc3nc(-c4ccco4)c(-c4ccco4)nc3c2)CC1	H9c2 protect 63.5
CCC1CN(S(=O)(=O)c2ccc3c(c2)NC(=O)CC(=O)N3)c2cc(Cl)ccc2O1 (stereo not drawn)	H9c2 protect 66
O=C(c1ccc([N+](=O)[O-])s1)N1CCN(c2ccccn2)CC1	none
CN(C)S(=O)(=O)c1ccc2[nH]cc(/C=C/c3nc4ccccc4c(=O)n3-c3ccccc3)c2c1	H9c2 protect 66
Oc1ccc(Cl)cc1C=Nc1ccc(Br)cc1	H9c2 protect 50
Cc1ccc(-c2nnc(NCc3nc4ccccc4[nH]3)c3ccccc23)cc1S(=O)(=O)N1CCOCC1	H9c2 protect 86.0 (no result: NR2F2 inh, SMARCA2 act, GalR3 antag)
O=C(/C=C\c1ccccc1)NCC(=O)N/N=C/c1ccc(O)cc1O	H9c2 protect 66 (no result: NR2F2 inh, SMARCA2 act, GalR3 antag)
CCCNC(=O)CCn1nc(-c2ccc(Cl)cc2)c2ccccc2c1=O	none
O=C(CCc1ccccc1)c1ccc2c(c1)OCCCO2	none
COc1ccccc1NC(=O)COc1cccc2c1CCNC2=O	H9c2 protect 64
